From PubChem BioAssay (NCI)
This is part of a sample that, as a whole, favours compounds with a hit. Of some 79,000 tested, about 15% had one in any assay. Activity calls are given as the source filed them. No stated cut-off is given here; in the data, active means growth inhibition above about 70%; inactive means the rest.

How the values were obtained:
[1] = NCI Yeast Anticancer Drug Screen. Data for the rad52 strain (AID 147);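 further: 0% = growth of vehicle-treated control cultures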; settings: S. cerevisiae rad52 mutant growth inhibition, active compounds read high
Method in brief: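 The repair-mutant yeast strain was incubated with compounds, then growth was read and inhibition derived relative to vehicle.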

[2] = NCI Yeast Anticancer Drug Screen. Data for the wt1 strain (AID 149);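 further: 0% = growth of vehicle-treated wt1 cultures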; settings: S. cerevisiae wt1 strain (SPY 50644) growth inhibition, active compounds read high
Method in brief: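 Readout: yeast growth inhibition, normalised to vehicle controls, in the wt1 strain exposed to test compounds.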

[3] = NCI Yeast Anticancer Drug Screen. Data for the rad50EPP+ strain (AID 151);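 further: 0% = growth of vehicle-treated control cultures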; settings: S. cerevisiae rad50 mutant strain, active compounds read high
Method in brief: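 Vehicle-normalised growth inhibition; rad50EPP+ yeast strain, altered in DNA damage repair, compound-treated.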

[4] = NCI Yeast Anticancer Drug Screen. Data for the mgt1 strain (AID 153); settings: S. cerevisiae mgt1 mutant growth inhibition, active compounds read high
Method in brief: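 Vehicle-normalized growth inhibition is determined in mgt1 yeast, a strain selected for a defined alteration in DNA repair or cell cycle control.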

[5] = NCI Yeast Anticancer Drug Screen. Data for the rad50 strain (AID 155);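 further: 0% = growth of vehicle-only cultures of the same strain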; settings: S. cerevisiae rad50 strain growth inhibition, active compounds read high
Method in brief: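 Compounds were tested on a yeast strain with an engineered DNA damage repair alteration; the reported value is growth inhibition normalised to vehicle treatment.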

[6] = NCI Yeast Anticancer Drug Screen. Data for the mec2-1 strain (AID 157); settings: S. cerevisiae mec2-1 strain, active compounds read high
Method in brief: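 Mutant yeast (mec2-1) grown with compound; growth inhibition relative to vehicle control reported.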

[7] = NCI Yeast Anticancer Drug Screen. Data for the rad14 strain (AID 159);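 further: 0% = growth of vehicle-treated control cultures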; settings: S. cerevisiae rad14 strain growth inhibition, active compounds read high
Method in brief: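 Compound-treated yeast with a defined DNA-repair lesion; growth inhibition normalised to vehicle-treated cultures.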

[8] = NCI Yeast Anticancer Drug Screen. Data for the sgs1 mgt1 strain (AID 161);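 further: 0% = growth of cultures given vehicle only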; settings: S. cerevisiae sgs1 mgt1 strain, active compounds read high
Method in brief: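 Compounds are added to genetically altered yeast, and growth is compared with cultures given vehicle alone to give percent inhibition.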

[9] = NCI Yeast Anticancer Drug Screen. Data for the CLN2oe strain (AID 163);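 further: 0% = growth of vehicle-only control cultures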; settings: S. cerevisiae CLN2oe strain, active compounds read high
Method in brief: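 Compounds are applied to yeast harbouring a defined cell-cycle control change; reduced growth compared with vehicle-treated controls gives the value.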

[10] = NCI Yeast Anticancer Drug Screen. Data for the cln2 rad14 strain (AID 165);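 further: 0% = growth equal to vehicle treated cultures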; settings: S. cerevisiae cln2 rad14 strain, active compounds read high
Method in brief: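 Readout is yeast growth inhibition versus vehicle-treated controls, using a strain with cln2 and rad14 alterations exposed to compound.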

[11] = NCI Yeast Anticancer Drug Screen. Data for the bub3 strain (AID 167); settings: S. cerevisiae bub3 mutant strain, active compounds read high
Method in brief: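 Growth of a checkpoint-deficient yeast mutant is measured after compound exposure. Values represent inhibition relative to vehicle.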

[12] = NCI Yeast Anticancer Drug Screen. Data for the wt2 strain (AID 169);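 further: 0% = growth of vehicle-treated yeast cultures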; settings: S. cerevisiae wt2 strain growth inhibition, active compounds read high
Method in brief: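 Against vehicle-treated controls, the growth of yeast exposed to each compound was compared, and the inhibition was recorded.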

[13] = NCI Yeast Anticancer Drug Screen. Data for the mlh1 strain (AID 171);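 further: 0% = growth of vehicle-treated control cultures of the same strain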; settings: S. cerevisiae mlh1 strain growth inhibition, active compounds read high
Method in brief: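 Measured: yeast growth. Reference: vehicle-treated controls. Organism: strain with a defined alteration affecting DNA damage repair or cell cycle control, treated with compound.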

[14] = NCI Yeast Anticancer Drug Screen. Data for the sgs1 strain (AID 173);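 further: 0% = growth of vehicle-only control cultures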; settings: S. cerevisiae sgs1 mutant, active compounds read high
Method in brief: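 Each compound was added to cultures of the altered yeast strain. Growth was recorded, and inhibition was derived by comparison with vehicle controls.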

[15] = NCI Yeast Anticancer Drug Screen. Data for the mlh1 rad18 strain (AID 175); settings: S. cerevisiae mlh1 rad18 strain growth inhibition, active compounds read high
Method in brief: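 Genetically defined yeast (DNA repair-deficient) exposed to compounds; growth inhibition determined relative to vehicle.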

[16] = NCI Yeast Anticancer Drug Screen. Data for the rad18 strain (AID 177); settings: S. cerevisiae rad18 mutant growth inhibition, active compounds read high
Method in brief: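 Vehicle-treated cultures served as the baseline for scoring compound-induced growth inhibition in DNA-repair-mutant yeast.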

[17] = at 5.0 µM (retest, dose inferred, filed as 0.5)
[18] = at 50.0 µM (retest, dose inferred, filed as 5.0)

Measured: growth inhibition

O=C1C=CC(=O)C1(Br)Br
active: [1]; at 33.0 µM 95% | [1]; at 100.0 µM 99% | [2]; at 100.0 µM 99% | [3]; at 33.0 µM 71% | [3]; at 100.0 µM 99% | [4]; at 33.0 µM 91% | [4]; at 100.0 µM 99% | [5]; at 33.0 µM 94% | [5]; [18] 99% | [5]; at 50.0 µM 99.6% | [5]; at 100.0 µM 99% | [6]; at 33.0 µM 77% | [6]; [18] 100% | [6]; at 50.0 µM 99.8% | [6]; at 100.0 µM 99% | [7]; at 33.0 µM 88% | [7]; at 100.0 µM 99% | [8]; [18] 99% | [8]; at 50.0 µM 99.2% | [9]; at 33.0 µM 75% | [9]; at 100.0 µM 98% | [10]; [18] 99% | [10]; at 50.0 µM 99.2% | [11]; at 33.0 µM 95% | [11]; [18] 99% | [11]; at 50.0 µM 99.4% | [11]; at 100.0 µM 99% | [12]; at 33.0 µM 97% | [12]; at 100.0 µM 99% | [13]; at 33.0 µM 95% | [13]; at 100.0 µM 99% | [14]; at 11.0 µM 75% | [14]; at 33.0 µM 99% | [14]; at 100.0 µM 99% | [15]; [17] 78% | [15]; [18] 99% | [15]; at 50.0 µM 99.2% | [16]; at 11.0 µM 77% | [16]; at 33.0 µM 95% | [16]; at 100.0 µM 99%
inactive: [1]; at 1.2 µM 7% | [1]; at 3.7 µM 24% | [1]; at 11.0 µM 62% | [2]; at 1.2 µM -1% | [2]; at 3.7 µM 0% | [2]; at 11.0 µM 8% | [2]; at 33.0 µM 66% | [3]; at 1.2 µM 2% | [3]; at 3.7 µM 15% | [3]; at 11.0 µM 33% | [4]; at 1.2 µM 1% | [4]; at 3.7 µM -4% | [4]; at 11.0 µM 25% | [5]; at 1.2 µM 4% | [5]; at 3.7 µM 24% | [5]; [17] 21% | [5]; at 11.0 µM 65% | [6]; at 1.2 µM 1% | [6]; at 3.7 µM 5% | [6]; [17] 3% | [6]; at 11.0 µM 23% | [7]; at 1.2 µM 1% | [7]; at 3.7 µM 13% | [7]; at 11.0 µM 28% | [8]; [17] 54% | [9]; at 1.2 µM -5% | [9]; at 3.7 µM 3% | [9]; at 11.0 µM 18% | [10]; [17] 11% | [11]; at 1.2 µM 3% | [11]; at 3.7 µM 3% | [11]; [17] 28% | [11]; at 11.0 µM 18% | [12]; at 1.2 µM -4% | [12]; at 3.7 µM -4% | [12]; at 11.0 µM 24% | [13]; at 1.2 µM 1% | [13]; at 3.7 µM 11% | [13]; at 11.0 µM 36% | [14]; at 1.2 µM -13% | [14]; at 3.7 µM -14% | [16]; at 1.2 µM 15% | [16]; at 3.7 µM 40%

COc1cccc2c1C(=O)c1c(O)c3c(c(O)c1C2=O)C[C@@](O)(C(C)=O)C[C@@H]3OC1CC(N)C(OC2CC(O)C(O)C(C)O2)C(C)O1 (stereo partly specified)
active: [5]; [18] 83% | [5]; at 50.0 µM 76.8% | [10]; [18] 78%
inactive: [1]; at 1.2 µM 16% | [1]; at 3.7 µM 12% | [1]; at 11.0 µM 15% | [1]; at 33.0 µM 27% | [1]; at 100.0 µM 59% | [2]; at 1.2 µM -26% | [2]; at 3.7 µM -25% | [2]; at 11.0 µM -7% | [2]; at 33.0 µM -15% | [2]; at 100.0 µM -2% | [3]; at 1.2 µM 11% | [3]; at 3.7 µM 8% | [3]; at 11.0 µM 10% | [3]; at 33.0 µM 18% | [3]; at 100.0 µM 38% | [4]; at 1.2 µM -22% | [4]; at 3.7 µM -22% | [4]; at 11.0 µM -18% | [4]; at 33.0 µM -14% | [4]; at 100.0 µM -17% | [5]; at 1.2 µM 1% | [5]; at 3.7 µM 10% | [5]; [17] 36% | [5]; at 11.0 µM 17% | [5]; at 33.0 µM 28% | [5]; at 100.0 µM 59% | [6]; at 1.2 µM -25% | [6]; at 3.7 µM -20% | [6]; [17] 5% | [6]; at 11.0 µM -24% | [6]; at 33.0 µM -17% | [6]; [18] 33% | [6]; at 50.0 µM 49.1% | [6]; at 100.0 µM -8% | [7]; at 1.2 µM -10% | [7]; at 3.7 µM -11% | [7]; at 11.0 µM -9% | [7]; at 33.0 µM -1% | [7]; at 100.0 µM 15% | [8]; [17] 14% | [8]; [18] 44% | [8]; at 50.0 µM 39.8% | [9]; at 1.2 µM -14% | [9]; at 3.7 µM -10% | [9]; at 11.0 µM -12% | [9]; at 33.0 µM -6% | [9]; at 100.0 µM 6% | [10]; [17] 19% | [10]; at 50.0 µM 57.8% | [11]; at 1.2 µM -30% | [11]; at 3.7 µM -26% | [11]; [17] 4% | [11]; at 11.0 µM -31% | [11]; at 33.0 µM -23% | [11]; [18] 37% | [11]; at 50.0 µM 42.4% | [11]; at 100.0 µM -6% | [12]; at 1.2 µM -57% | [12]; at 3.7 µM -65% | [12]; at 11.0 µM -54% | [12]; at 33.0 µM -28% | [12]; at 100.0 µM 2% | [13]; at 1.2 µM -25% | [13]; at 3.7 µM -15% | [13]; at 11.0 µM -17% | [13]; at 33.0 µM -6% | [13]; at 100.0 µM -3% | [14]; at 1.2 µM -2% | [14]; at 3.7 µM -4% | [14]; at 11.0 µM -11% | [14]; at 33.0 µM -8% | [14]; at 100.0 µM 0% | [15]; [17] 18% | [15]; [18] 48% | [15]; at 50.0 µM 51.3% | [16]; at 1.2 µM -8% | [16]; at 3.7 µM -17% | [16]; at 11.0 µM -32% | [16]; at 33.0 µM -21% | [16]; at 100.0 µM -2%
